Compound activity as filed in PubChem BioAssay.
TSHR antag: Antagonists of the Thyroid Stimulating Hormone Receptor: HTS campaign; actives 0.2% (n = 330,000); TSHR-expressing cells, TSH-stimulated cAMP HTRF, 2 h; stronger effect = lower value; Thyrotropin receptor (Homo sapiens), P16473; activity change, negative = inhibition, % at 11.5 µM;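 active means activity change below a set negative limit, meaning inhibition stronger than a set level, cut at about -70% in these data; inconclusive means activity change between two set negative limits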
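Inhibition of cAMP made by TSHR-expressing cells under TSH stimulation (4nM final, EC80; 2 h, 37 deg C) is quantified with a one-step lysis HTRF kit, anti-cAMP cryptate versus cAMP-d2.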
VDR inh: Inhibitors of the vitamin D receptor (VDR): qHTS; actives 0.93% (n = 400,000); VDR-SRC2-3 peptide fluorescence polarization, 2 h; Potency, µM, most hits filed as inhibitors; AID 504847, 2011
Target sequence (P11473 whole entry, looked up): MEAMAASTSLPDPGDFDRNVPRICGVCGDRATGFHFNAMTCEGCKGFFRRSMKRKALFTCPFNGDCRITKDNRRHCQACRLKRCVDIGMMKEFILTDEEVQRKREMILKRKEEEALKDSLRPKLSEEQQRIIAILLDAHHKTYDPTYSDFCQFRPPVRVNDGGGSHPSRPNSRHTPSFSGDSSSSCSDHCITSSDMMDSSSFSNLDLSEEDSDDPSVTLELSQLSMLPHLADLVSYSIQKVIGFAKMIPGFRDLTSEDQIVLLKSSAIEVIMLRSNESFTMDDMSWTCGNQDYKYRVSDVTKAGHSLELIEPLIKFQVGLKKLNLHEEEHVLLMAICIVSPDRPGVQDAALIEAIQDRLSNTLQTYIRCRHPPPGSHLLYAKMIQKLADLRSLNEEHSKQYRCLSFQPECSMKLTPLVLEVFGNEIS
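After 23 nl compound addition and a short centrifugation, plates sat for 2 hours at ambient temperature; polarization of fluorescence then indicated loss of VDR binding to peptide SRC2-3.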
Vif-APOBEC3F blk: qHTS for Inhibitors of Vif-A3F Interactions: qHTS. HeLa A3F-eYFP + Vif (tagged APOBEC3F with the HIV-1 protein that degrades it), YFP fluorescence increase. Potency, µM (titrated, usually from 46.1 µM). actives 0.2% (n = 390,000). AID 602313, 2012; further: nearly all actives have a fitted effect of over 65% in size
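Fluorescence increase (Ex 488/Em 500-530) after overnight compound treatment at 37 deg C flags inhibition of Vif-driven A3F-eYFP loss in stable HeLa A3F-eYFP/Vif cells seeded overnight beforehand.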
Vif-APOBEC3G blk: qHTS for Inhibitors of Vif-A3G Interactions: qHTS; actives 0.076% (n = 410,000); Potency, µM (titrated, usually from 46.1 µM), usual class: inhibitors; HeLa A3G-eYFP + Vif (tagged APOBEC3G with the HIV-1 protein that degrades it), YFP fluorescence, overnight; AID 602310, 2012; DNA dC->dU-editing enzyme APOBEC-3G (Homo sapiens), Q9HC16; further: nearly all actives have a fitted effect of over 60% in size
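HeLa cells stably expressing Vif and C-terminally eYFP-tagged A3G, seeded overnight at 37 deg C, then exposed to compound by pintool overnight at 37 deg C. Rise in yellow fluorescence (Ex 488/Em 500-530, Acumen) marks blocked Vif-driven A3G degradation.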
PLK1 PBD inh: qHTS for Inhibitors of PLK1-PDB (polo-like kinase 1 - polo-box domain): Primary Screen | Serine/threonine-protein kinase PLK1 (Homo sapiens), P53350 | AID 720504, 2013 | Potency, µM, most hits filed as inhibitors | actives 2.8% (n = 360,000) | Plk1 PBD binding of FITC phosphopeptide, fluorescence polarization; further: series mostly up to about 57 µM; nearly all actives have a fitted effect of over 65% in size
Numbers stand for hits; i = inactive; ? = inconclusive; nt = no result shown. Hits are enriched below; roughly 3.1% of the tested compounds scored in any of these assays. Unless noted, the call rests on the fitted dose curve; in most records, active means well fitted curve in the direction sought with a large enough effect; inconclusive means small, poorly fitted or top-dose-only effect, or another doubt; inactive means no such curve, though single readings can be large; an effect the other way counts as inactive or inconclusive.

SMILES	TSHR antag	VDR inh	Vif-APOBEC3F blk	Vif-APOBEC3G blk	PLK1 PBD inh
Cc1ccc([N+](=O)[O-])cc1N=C1C(=O)Nc2ccccc21	i	25µM	i	i	i
Cc1ccc(OCC(O)Cn2c(=N)n(CCN3CCCCC3)c3ccccc32)cc1 (stereo not given)	i	i	i	i	i
Cc1oc(-c2cccc(Cl)c2)nc1CN1CCC(C(=O)NC2CC2)CC1	i	i	i	i	21µM
C[N+](C)(C)c1ccc(/C=C/c2ccnc3ccccc23)cc1	nt	nt	nt	i	nt
CC(C)(C)C1CCc2onc(C(=O)Nc3sc4c(c3C(N)=O)CCCC4)c2C1 (stereo not given)	nt	79.4µM	i	i	nt
CCc1nnc2c(N(C)S(=O)(=O)c3ccc(C)cc3)nc3ccccc3n12	i	i	i	i	i
CC(=O)c1sc2nsc(SCCN3CCOCC3)c2c1N	i	i	i	i	30µM
COc1ccc(OC)c(NC(=O)Cn2cnc3onc(-c4ccc(Cl)cc4)c3c2=O)c1	nt	i	i	1.3µM	nt
COc1ccc(C(=O)CC(=O)c2ccccc2)cc1	nt	i	i	i	i
COc1cccc([C@@H]2Oc3ccc(Br)cc3C(=O)[C@H]2OC(=O)NS(=O)(=O)c2ccc(C)cc2)c1	nt	i	nt	nt	nt
Cc1ccccc1C1CC(=O)Oc2cc(O)ccc21 (stereo not given)	i	i	?	i	17µM
S=C(c1cn(Cc2ccccc2)c2ccccc12)N1CCOCC1	i	i	i	i	i
CC1CCN(c2nnc(-n3cccc3CNc3cccc(F)c3)s2)CC1	nt	i	i	i	nt
Cc1ccc2occ(/C=N/NC(=O)[C@@H](N)Cc3ccccc3)c(=O)c2c1	i	i	i	i	i
CC(C)(C)NC(=O)C(=O)NNC(=O)c1cccc(Br)c1	-79	i	i	i	i
Cc1ccc(C(=O)NCC(=O)NCCCc2ccccc2)s1	i	i	i	i	i
CSC(SC)=C(C#N)C(=O)c1ccccc1	i	?	i	i	10.6µM
O=C(C(=O)N1CCOCC1)c1c[nH]c2ccccc12	i	i	i	i	i
O=C(N1CCc2[nH]c3ccccc3c2C1)C(F)(F)F	i	i	i	i	38µM
ICC[n+]1csc2ccccc21	nt	nt	nt	i	nt
Nc1c(C(=O)c2ccccc2)sc2nsc(SCCN3CCOCC3)c12	i	i	3.5µM	?	i
CCOC(=O)C1CCCN(C2=NC(=O)/C(=C/c3ccc(OC)cc3OC)S2)C1 (stereo not given)	i	?	i	i	19µM
O=C1C(Cl)=C(Nc2ccc3cn[nH]c3c2)C(=O)c2ccccc21	-90	?	i	i	13µM
Cc1sc2ccccc2[n+]1Cc1ccccc1	nt	nt	nt	i	nt
Cc1ccccc1-c1cc(C(=O)Nc2sc(C(=O)OC(C)C)c(C)c2C#N)c2ccccc2n1	i	?	i	i	11µM
SMILES	TSHR antag	VDR inh	Vif-APOBEC3F blk	Vif-APOBEC3G blk	PLK1 PBD inh
CCOc1cc(-c2nnc(SCC(=O)NCc3ccccc3)nc2-c2ccc(OC)c(OCC)c2)ccc1OC	nt	i	i	?	nt
O=C(O)C1Nc2c(C(F)(F)F)ccc(Cl)c2C2C=CCC12 (stereo not given)	i	?	?	i	27µM
Cc1ccc(S(=O)(=O)N2CCN(c3nc(-c4cccs4)nc4nc[nH]c34)CC2)cc1	nt	i	nt	nt	nt
N#C/C(=C\c1ccc(OCc2ccccc2)cc1)C(=O)Nc1ccc(C(=O)O)cc1	i	i	i	i	21.2µM
COCCn1cnnc1SCC(=O)Nc1sc2c(c1C#N)CCC2	i	i	i	i	i
Brc1ccc2[nH]c3c(N4CCc5ccccc5C4)ncnc3c2c1	-76.7	i	nt	?	i
Cc1cccc(N2CCN(C(=S)c3ccc([N+](=O)[O-])cc3)CC2)c1	i	?	i	i	4.7µM
COc1ccc(NC=O)c(C(=O)CCNC(C)=O)c1	nt	i	nt	nt	nt
Cc1ccc(/C=C2\SC(N3CCCCC3)=NC2=O)cc1	i	?	i	i	23.8µM
Cc1ccccc1-c1cc(N2CCN(C)CC2)ncn1	nt	i	nt	nt	nt
COCCNC(=O)c1ccc2c(=O)n(CCc3ccccc3)c(SCC(=O)CC(=O)OC)nc2c1	nt	i	i	i	nt
O=C(O)Cn1nc(-c2ccccc2)cc1-c1ccccc1	i	?	i	i	21µM
CN1CCN(C(c2ccccn2)c2cc(Cl)c3cccnc3c2O)CC1 (stereo not given)	i	50µM	i	i	9.5µM
COc1ccc2cc(C(=O)C3CCCN(C(=O)c4cccnc4)C3)ccc2c1 (stereo not given)	i	i	i	i	i
O=C(O)CCN1C(=O)/C(=C/c2cn(-c3ccccc3)nc2-c2cccs2)SC1=S	i	?	i	i	30µM
CC1=CC(=O)C2=C(C)C[C@H](OC(=O)Cc3ccccc3)C3[C@H](OC(=O)[C@H]3C)C12 (stereo not given in full)	nt	i	nt	nt	nt
COc1ccc(Br)cc1CNC(=O)c1cnc2sc(N3CCC(C)CC3)nn2c1=O	nt	i	i	i	nt
COc1ccc(/C=C/C(=O)OCC(=O)NCCC2=CCCCC2)cc1	i	i	i	i	i
O=C1Nc2ccccc2/C1=C/c1ccccc1F	i	?	i	i	30µM
